The values below come from PubChem BioAssay (NCI).

Compounds without any hit were thinned out: in the full panel of roughly 79,000, 15% have a hit. A number with no mark means an inactive call. Activity calls are given as the source filed them. Rule as the data show it: active = growth inhibition above about 70%; inactive = the rest.

Experiment [1] in a line: NCI Yeast Anticancer Drug Screen. Data for the rad50 strain (AID 155).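 Also: 0% = growth of vehicle-only cultures of the same strain.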 The settings on record: S. cerevisiae rad50 strain growth inhibition, active compounds read high. The procedure, abridged: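 Yeast carrying a defined DNA repair defect were exposed to test compounds, and growth was compared with vehicle-treated controls to give percent inhibition.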
The nature of experiment [2]: NCI Yeast Anticancer Drug Screen. Data for the mec2-1 strain (AID 157). The settings on record: S. cerevisiae mec2-1 strain, active compounds read high. The procedure, abridged:
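Readout is yeast growth inhibition, normalised to vehicle-treated controls, in the mec2-1 strain exposed to compound.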

The nature of experiment [3]: NCI Yeast Anticancer Drug Screen. Data for the sgs1 mgt1 strain (AID 161).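 Also: 0% = growth of cultures given vehicle only.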 The settings on record: S. cerevisiae sgs1 mgt1 strain, active compounds read high. The procedure, abridged: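 Yeast cells carrying a defined DNA-repair defect were exposed to test compounds. Growth inhibition was measured relative to vehicle-treated controls.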
Experiment [4] in a line: NCI Yeast Anticancer Drug Screen. Data for the cln2 rad14 strain (AID 165).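 Also: 0% = growth equal to vehicle treated cultures.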 The conditions noted are these: S. cerevisiae cln2 rad14 strain, active compounds read high. The procedure, abridged:
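Relative to vehicle controls, growth inhibition of compound-treated cln2 rad14 yeast was recorded.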

Experiment [5] is described as follows: NCI Yeast Anticancer Drug Screen. Data for the bub3 strain (AID 167). The conditions noted are these: S. cerevisiae bub3 mutant strain, active compounds read high. The procedure, abridged: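 Compounds were applied to a genetically altered yeast strain carrying a cell-cycle control defect. Growth inhibition was scored against vehicle-treated controls.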
A short description of experiment [6]: NCI Yeast Anticancer Drug Screen. Data for the mlh1 rad18 strain (AID 175). The settings on record: S. cerevisiae mlh1 rad18 strain growth inhibition, active compounds read high. The procedure, abridged:
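Test agents were incubated with a yeast strain of defined genotype (DNA damage repair defect). Inhibition of growth was derived by comparison with vehicle-exposed cultures.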

The mark [7] stands for this setting: at 5.0 µM (retest, dose inferred, filed as 0.5).
Setting [8] is: at 50.0 µM (retest, dose inferred, filed as 5.0).

`CCCCCCCC/C=C\CCCCCCCCN1CCOCC1`: the growth inhibition in experiment [1] (setting [7]) is -2%; in experiment [1] (setting [8]) it was -2%; in experiment [1] (at 50.0 µM) it was 99.2% (active); in experiment [2] (setting [7]), 0%; in experiment [2] (setting [8]), -2%; in experiment [2] (at 50.0 µM) it was 99.3% (active). Also, the growth inhibition is -4% in experiment [3] (setting [7]); 5% in experiment [3] (setting [8]); 99.2% (active) in experiment [3] (at 50.0 µM); 11% in experiment [4] (setting [7]); 3% in experiment [4] (setting [8]); 97.5% (active) in experiment [4] (at 50.0 µM). For the same compound, the growth inhibition was 15% in experiment [5] (setting [7]); 19% in experiment [5] (setting [8]); 99.1% (active) in experiment [5] (at 50.0 µM); -3% in experiment [6] (setting [7]); 1% in experiment [6] (setting [8]); 99.2% (active) in experiment [6] (at 50.0 µM).

For `CCCCCCCCCCCC(=O)OCC1OC(n2cc(F)c(=O)[nH]c2=O)C(N)C(O)C1O` (stereo not given), the growth inhibition in experiment [1] (setting [7]) is 34%; in experiment [1] (setting [8]), 34%; in experiment [1] (at 50.0 µM) it was 90.2% (active); in experiment [2] (setting [7]), 31%; in experiment [2] (setting [8]) it was 31%; in experiment [2] (at 50.0 µM), 91% (active). Besides, the growth inhibition is 10% in experiment [3] (setting [7]); 10% in experiment [3] (setting [8]); 89.1% (active) in experiment [3] (at 50.0 µM); 22% in experiment [4] (setting [7]); 22% in experiment [4] (setting [8]); 91.2% (active) in experiment [4] (at 50.0 µM). Further, the growth inhibition in experiment [5] (setting [7]) was -11%; in experiment [5] (setting [8]) it was -11%; in experiment [5] (at 50.0 µM) it was 90.3% (active); in experiment [6] (setting [7]) it was 24%; in experiment [6] (setting [8]), 24%; in experiment [6] (at 50.0 µM) it was 88.5% (active).

For the compound `O=c1cc(CI)oc2ccccc12`, the growth inhibition in experiment [1] (setting [7]) is 34%; in experiment [1] (setting [8]), 99% (active); in experiment [1] (at 50.0 µM), 99.4% (active); in experiment [2] (setting [7]), 57%; in experiment [2] (setting [8]), 99% (active); in experiment [2] (at 50.0 µM), 99.5% (active). The growth inhibition is 46% in experiment [3] (setting [7]); 99% (active) in experiment [3] (setting [8]); 99.6% (active) in experiment [3] (at 50.0 µM); 20% in experiment [4] (setting [7]); 100% (active) in experiment [4] (setting [8]); 85.7% (active) in experiment [4] (at 50.0 µM). The growth inhibition in experiment [5] (setting [7]) was 45%; in experiment [5] (setting [8]), 99% (active); in experiment [5] (at 50.0 µM), 94% (active); in experiment [6] (setting [7]), 36%; in experiment [6] (setting [8]) it was 99% (active); in experiment [6] (at 50.0 µM), 99.5% (active).

With `CC(C)Cc1ncc(CC(C)C)n(O)c1=O`, the growth inhibition in experiment [1] (setting [7]) is 34%; in experiment [1] (setting [8]) it was 97% (active); in experiment [1] (at 50.0 µM), 89.2% (active); in experiment [2] (setting [7]), 26%; in experiment [2] (setting [8]), 98% (active); in experiment [2] (at 50.0 µM) it was 87.8% (active). Also, the growth inhibition in experiment [3] (setting [7]) was 41%; in experiment [3] (setting [8]), 97% (active); in experiment [3] (at 50.0 µM), 91% (active); in experiment [4] (setting [7]) it was -6%; in experiment [4] (setting [8]), 97% (active); in experiment [4] (at 50.0 µM) it was 81.3% (active). The growth inhibition in experiment [5] (setting [7]) was 10%; in experiment [5] (setting [8]) it was 99% (active); in experiment [5] (at 50.0 µM), 89.5% (active); in experiment [6] (setting [7]) it was 61%; in experiment [6] (setting [8]), 98% (active); in experiment [6] (at 50.0 µM), 89.9% (active).

For the compound `CCCCCCCCSCc1ccc(N)cc1`, the growth inhibition in experiment [1] (setting [7]) was 23%; in experiment [1] (setting [8]), 97% (active); in experiment [1] (at 50.0 µM), 89.7% (active); in experiment [2] (setting [7]) it was 12%; in experiment [2] (setting [8]) it was 98% (active); in experiment [2] (at 50.0 µM) it was 91.4% (active). In addition, the growth inhibition was 37% in experiment [3] (setting [7]); 98% (active) in experiment [3] (setting [8]); 90.5% (active) in experiment [3] (at 50.0 µM); 39% in experiment [4] (setting [7]); 98% (active) in experiment [4] (setting [8]); 89.5% (active) in experiment [4] (at 50.0 µM). Moreover, the growth inhibition was 51% in experiment [5] (setting [7]); 98% (active) in experiment [5] (setting [8]); 89% (active) in experiment [5] (at 50.0 µM); 20% in experiment [6] (setting [7]); 97% (active) in experiment [6] (setting [8]); 89.6% (active) in experiment [6] (at 50.0 µM).

Take `O=[N+]([O-])c1ccc(-[n+]2ccc3ccccc3c2)c([N+](=O)[O-])c1`: the growth inhibition was 14% in experiment [1] (setting [7]); 78% (active) in experiment [1] (setting [8]); 72.4% (active) in experiment [1] (at 50.0 µM); 8% in experiment [2] (setting [7]); 80% (active) in experiment [2] (setting [8]); 52.3% in experiment [2] (at 50.0 µM). Also, the growth inhibition is 11% in experiment [3] (setting [7]); 79% (active) in experiment [3] (setting [8]); 82.4% (active) in experiment [3] (at 50.0 µM); 10% in experiment [4] (setting [7]); 61% in experiment [4] (setting [8]); 37.4% in experiment [4] (at 50.0 µM). Moreover, the growth inhibition is 6% in experiment [5] (setting [7]); 59% in experiment [5] (setting [8]); 78% (active) in experiment [5] (at 50.0 µM); 40% in experiment [6] (setting [7]); 90% (active) in experiment [6] (setting [8]); 81.6% (active) in experiment [6] (at 50.0 µM).

`COC(=O)c1cc(=O)n(-c2ccccc2OC)c(SC)n1`: the growth inhibition was 2% in experiment [1] (setting [7]); 83% (active) in experiment [1] (setting [8]); 89.5% (active) in experiment [1] (at 50.0 µM); -1% in experiment [2] (setting [7]); 73% (active) in experiment [2] (setting [8]); 89% (active) in experiment [2] (at 50.0 µM). Besides, the growth inhibition in experiment [3] (setting [7]) was 8%; in experiment [3] (setting [8]), 87% (active); in experiment [3] (at 50.0 µM), 92.5% (active); in experiment [4] (setting [7]) it was -8%; in experiment [4] (setting [8]), 67%; in experiment [4] (at 50.0 µM), 49.4%. Further, the growth inhibition in experiment [5] (setting [7]) is -5%; in experiment [5] (setting [8]), 58%; in experiment [5] (at 50.0 µM), 94.8% (active); in experiment [6] (setting [7]), -2%; in experiment [6] (setting [8]), 79% (active); in experiment [6] (at 50.0 µM), 98.1% (active).

Consider `CCOC(=O)CCC(NC(=O)c1ccc(NC(OC)c2nc3cc(C(F)(F)F)ccc3nc2-c2ccccc2)cc1)C(=O)OCC` (stereo not given), for which the growth inhibition in experiment [1] (setting [7]) was 88% (active); in experiment [1] (setting [8]), 88% (active); in experiment [1] (at 50.0 µM), 92.8% (active); in experiment [2] (setting [7]), 78% (active); in experiment [2] (setting [8]), 78% (active); in experiment [2] (at 50.0 µM) it was 93.2% (active). Further, the growth inhibition in experiment [3] (setting [7]) was 90% (active); in experiment [3] (setting [8]), 90% (active); in experiment [3] (at 50.0 µM), 93.8% (active); in experiment [4] (setting [7]), 80% (active); in experiment [4] (setting [8]), 80% (active); in experiment [4] (at 50.0 µM) it was 92.7% (active). The growth inhibition was 84% (active) in experiment [5] (setting [7]); 84% (active) in experiment [5] (setting [8]); 91.8% (active) in experiment [5] (at 50.0 µM); 92% (active) in experiment [6] (setting [7]); 92% (active) in experiment [6] (setting [8]); 91.9% (active) in experiment [6] (at 50.0 µM).

With `Nc1ccc(Sc2c3ccccc3nc3ccccc23)cc1`, the growth inhibition was 19% in experiment [1] (setting [7]); 59% in experiment [1] (setting [8]); 80.8% (active) in experiment [1] (at 50.0 µM); 16% in experiment [2] (setting [7]); 34% in experiment [2] (setting [8]); 63.3% in experiment [2] (at 50.0 µM). Moreover, the growth inhibition in experiment [3] (setting [7]) was 22%; in experiment [3] (setting [8]), 98% (active); in experiment [3] (at 50.0 µM) it was 87.2% (active); in experiment [4] (setting [7]) it was 19%; in experiment [4] (setting [8]) it was 96% (active); in experiment [4] (at 50.0 µM) it was 71.8% (active). The growth inhibition in experiment [5] (setting [7]) was 24%; in experiment [5] (setting [8]), 98% (active); in experiment [5] (at 50.0 µM), 85% (active); in experiment [6] (setting [7]), 18%; in experiment [6] (setting [8]), 48%; in experiment [6] (at 50.0 µM), 60.1%.

On to `CCOC(=O)C(CCc1ccccc1[N+](=O)[O-])C(C)=O` (stereo not given), for which the growth inhibition in experiment [1] (setting [7]) is 4%; in experiment [1] (setting [8]), 61%; in experiment [1] (at 50.0 µM), 78.9% (active); in experiment [2] (setting [7]), 2%; in experiment [2] (setting [8]), 11%; in experiment [2] (at 50.0 µM) it was 27.6%. In addition, the growth inhibition in experiment [3] (setting [7]) was -3%; in experiment [3] (setting [8]) it was 42%; in experiment [3] (at 50.0 µM) it was 66.8%; in experiment [4] (setting [7]), -1%; in experiment [4] (setting [8]) it was 8%; in experiment [4] (at 50.0 µM), -8.55%. Further, the growth inhibition in experiment [5] (setting [7]) was -3%; in experiment [5] (setting [8]) it was 8%; in experiment [5] (at 50.0 µM) it was 54%; in experiment [6] (setting [7]), -20%; in experiment [6] (setting [8]), 45%; in experiment [6] (at 50.0 µM), 69.7%.
